# About 83,000 compounds went through this panel and 20% of them were active in at least one assay; those are over-represented in the sample as a whole.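 Plates (96-well) were seeded with cells, treated with compound at one concentration, and incubated for 48 hours before percent growth was determined.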 A number with no mark means an inactive call. Active and inactive are the calls of the source. How the source made its calls: active means growth percent below 10; inactive means the rest.
# Test system: CAKI-1 renal
# Assay: NCI-60 one-dose screen, 48 h (100 = growth as untreated, 0 = no growth, -100 = all killed)
# Details: 10 µM unless noted
row,SMILES,growth
1,COc1cc(-c2nnc(-c3nc(-c4cc(OC)c(OC)c(OC)c4)n4ccccc34)o2)ccc1N,59.3%
2,O=C(Nc1ccc2c(c1)C(=O)c1ccccc1-2)c1ccccc1,74.7%
3,COc1ccc(CNC(=O)c2c(C)n([O-])c3ccc(OC)cc3[n+]2=O)cc1,230%
4,CC[N+](CCCCCCCCCC[N+](CC)(c1ccccn1)c1ccccn1)(c1ccccn1)c1ccccn1,24.2%
5,CC(C)N(Cc1ccccc1)c1c(S)ssc1=S,-2.48% (active)
6,O=C(NCCNC(=O)Oc1cccc2ccccc12)Oc1cccc2ccccc12,95%
7,Cc1[nH]c(=O)[nH]c(=O)c1CCSSCCc1c(C)[nH]c(=O)[nH]c1=O,97.1%
8,CC(C)N(Cc1ccccc1)c1c(Cl)ssc1=O,113%
9,CSc1nc(-c2ccc(O)cc2O)c2c(=O)[nH]c(Nc3ccc(S(=O)(=O)Nc4nc(C)cc(C)n4)cc3)nc2n1,1120%
10,c1ccc(COc2ccc(Nc3ncnc4c3cnn4-c3ccccc3)cc2)cc1,99.1%
11,O=C1/C(=C/c2ccc(F)cc2)Cc2ccccc21,113%
12,CC[n+]1c(/C=C/c2ccc(N3CCCC3)cc2)cccc1/C=C/c1ccc(N2CCCC2)cc1,-67.9% (active)
13,ICCC(c1ccccc1)(c1ccccc1)c1ccccc1,74.9%
14,O=C(CSc1nnc(-c2cc(-c3ccccc3)nc3ccccc23)o1)c1ccc(Br)cc1,91.2%
15,O=c1[nH]c(SCc2ccccc2)nc2nc(Nc3ccc(NC(=S)Nc4ccccc4)cc3)nc(-c3ccc(O)cc3O)c12,101%
16,Cc1cc(Cl)ccc1Nc1nc(C(F)(F)F)ccc1C(=O)N/N=C/c1ccc(Cl)cc1,-23.1% (active)
17,Cc1sc2nc3c4ccccc4c(NCCCN(C)C)nn3c(=O)c2c1C,84.4%

row,SMILES,growth
1,Cc1csc(C#Cc2cncc(O)c2)n1,93.8%
2,CN[C@@H]1C(OC2[C@H](O[C@H]3[C@H](O)[C@@H](O)[C@H](N=C(N)N)[C@@H](O)[C@@H]3N=C(N)N)OC(C)[C@]2(O)CO)OC(CO)C(O)C1O (stereo partly drawn),107%
3,N#CC1c2ccccc2C=CN1C(=O)N(c1ccccc1)c1ccccc1 (stereo not drawn),2.37% (active)
4,Nc1ccc2c(c1)C(=O)c1cc(Cl)c(Cl)cc1-2,70.4%
5,COc1ccc2c(c1)C(=Nc1cc(OC)c(OC)c(OC)c1)C(=O)N2,122%
6,CN(C)CCCN=c1cc2c(=O)n(CCCN(C)C)c(=O)c3c(NCCCN(C)C)cc4c(O)n(CCCN(C)C)c(=O)c1c4c3-2,4.58% (active)
7,COc1ccc(-c2cnc(SCC(=O)Nc3ccc(-c4nc5ccccc5s4)cc3)n2-c2ccc(OC)cc2)cc1,103%
8,O=c1[nH]cc(Nc2cc(Cl)c3nonc3c2[N+](=O)[O-])c(=O)[nH]1,27%
9,CCOC(=O)Nc1cc(-c2ccc(C)c(NS(C)(=O)=O)c2)nn2c(C)nnc12,3.16% (active)
10,NS(=O)(=O)c1cc2c(cc1Cl)NC=NS2(=O)=O,96.3%
11,COc1ccc2ncccc2c1Cc1c(OC)ccc2ncccc12,57.6%
12,Nc1nc(Nc2ccccc2SSc2ccccc2Nc2nc(N)nc(-c3cccc(Cl)c3)n2)nc(-c2cccc(Cl)c2)n1,75.5%
13,CC1CN(CC(O)c2ccc(Br)cc2)CCO1 (stereo not drawn),103%
14,CC[C@@H](C)/C=C(C)/C=C/C(=O)c1c(O)c(-c2ccc(O)cc2)cn(OC2CC(=O)CCC(C)OC(=O)CC2O)c1=O (stereo partly drawn),-17.1% (active)
15,COc1cc(/C=C2\SC(N3CCCCC3)=NC2=O)ccc1OCCCCCCOc1ccc(/C=C2\SC(N3CCCCC3)=NC2=O)cc1OC,4.5% (active)
16,CCCCCCCCN(CCO)CCCCCCCC,109%

# Test system: A498 renal
# Assay: as above
# Details: 10 µM unless noted
row,SMILES,growth
1,COc1cc(-c2nnc(-c3nc(-c4cc(OC)c(OC)c(OC)c4)n4ccccc34)o2)ccc1N,98.8%
2,O=C(Nc1ccc2c(c1)C(=O)c1ccccc1-2)c1ccccc1,66.4%
3,COc1ccc(CNC(=O)c2c(C)n([O-])c3ccc(OC)cc3[n+]2=O)cc1,104%
4,N#CC(C#N)C(C#N)C#N,99%
5,CC[N+](CCCCCCCCCC[N+](CC)(c1ccccn1)c1ccccn1)(c1ccccn1)c1ccccn1,-2.28% (active)
6,CCCCCCCSc1ncnc2[nH]ncc12,88.7%
7,CC(C)N(Cc1ccccc1)c1c(S)ssc1=S,-7.36% (active)
8,O=C(NCCNC(=O)Oc1cccc2ccccc12)Oc1cccc2ccccc12,89.2%
9,Cc1[nH]c(=O)[nH]c(=O)c1CCSSCCc1c(C)[nH]c(=O)[nH]c1=O,107%
10,CC(C)N(Cc1ccccc1)c1c(Cl)ssc1=O,109%
11,COc1cnc2c(c1)C(=O)c1c-2n(CCCN2CCCC2)c(=O)c2cc(F)ccc12,-92.8% (active)
12,CSc1nc(-c2ccc(O)cc2O)c2c(=O)[nH]c(Nc3ccc(S(=O)(=O)Nc4nc(C)cc(C)n4)cc3)nc2n1,113%
13,c1ccc(COc2ccc(Nc3ncnc4c3cnn4-c3ccccc3)cc2)cc1,77.9%
14,CC[n+]1c(/C=C/c2ccc(N3CCCC3)cc2)cccc1/C=C/c1ccc(N2CCCC2)cc1,-93% (active)
15,ICCC(c1ccccc1)(c1ccccc1)c1ccccc1,51.7%
16,O=C(CSc1nnc(-c2cc(-c3ccccc3)nc3ccccc23)o1)c1ccc(Br)cc1,102%
17,O=c1[nH]c(SCc2ccccc2)nc2nc(Nc3ccc(NC(=S)Nc4ccccc4)cc3)nc(-c3ccc(O)cc3O)c12,108%
18,Cc1cc(Cl)ccc1Nc1nc(C(F)(F)F)ccc1C(=O)N/N=C/c1ccc(Cl)cc1,-21.1% (active)

row,SMILES,growth
1,Cc1sc2nc3c4ccccc4c(NCCCN(C)C)nn3c(=O)c2c1C,51.8%
2,C[C@H](C(=O)N[C@@H](Cc1ccc(-c2ccccc2)cc1)C(=O)NC1CC(C)(C)NC(C)(C)C1)c1ccc(-c2ccccc2)c(F)c1,-4.66% (active)
3,Cc1csc(C#Cc2cncc(O)c2)n1,103%
4,CN[C@@H]1C(OC2[C@H](O[C@H]3[C@H](O)[C@@H](O)[C@H](N=C(N)N)[C@@H](O)[C@@H]3N=C(N)N)OC(C)[C@]2(O)CO)OC(CO)C(O)C1O (stereo partly drawn),109%
5,COCCOCCOCCOCCOc1ccc2c(c1)C(=O)c1nc3ncccc3c(=O)n1-2,-100% (active)
6,Nc1ccc2c(c1)C(=O)c1cc(Cl)c(Cl)cc1-2,76.5%
7,CN(C)CCCN=c1cc2c(=O)n(CCCN(C)C)c(=O)c3c(NCCCN(C)C)cc4c(O)n(CCCN(C)C)c(=O)c1c4c3-2,-64.8% (active)
8,COc1ccc(-c2cnc(SCC(=O)Nc3ccc(-c4nc5ccccc5s4)cc3)n2-c2ccc(OC)cc2)cc1,108%
9,O=c1[nH]cc(Nc2cc(Cl)c3nonc3c2[N+](=O)[O-])c(=O)[nH]1,93.8%
10,CCOC(=O)Nc1cc(-c2ccc(C)c(NS(C)(=O)=O)c2)nn2c(C)nnc12,-7.14% (active)
11,NS(=O)(=O)c1cc2c(cc1Cl)NC=NS2(=O)=O,110%
12,COc1ccc2ncccc2c1Cc1c(OC)ccc2ncccc12,60.4%
13,c1ccc(-c2n(Cc3ccc4ccccc4c3)cc[n+]2Cc2ccc3ccccc3c2)cc1,-20.5% (active)
14,CC[C@@H](C)/C=C(C)/C=C/C(=O)c1c(O)c(-c2ccc(O)cc2)cn(OC2CC(=O)CCC(C)OC(=O)CC2O)c1=O (stereo partly drawn),28.7%
15,CCCCc1n(Cc2ccc3ccccc3c2)cc[n+]1Cc1ccc2ccccc2c1,0.276% (active)
16,COc1cc(/C=C2\SC(N3CCCCC3)=NC2=O)ccc1OCCCCCCOc1ccc(/C=C2\SC(N3CCCCC3)=NC2=O)cc1OC,7.57% (active)
17,CCCCCCCCN(CCO)CCCCCCCC,111%
